Measurements as given in PubChem BioAssay (Tox21).
Inconclusive results are not listed. Activity calls are given as the source filed them. Unless noted, calls follow the shape of the dose curve; as a rule, active = well fitted curve in the direction sought with a large enough effect in the repeat runs; inconclusive = weak or mixed curves; inactive = no such curve, though single readings can be large; an effect the other way counts as inactive or inconclusive.

Legend:
[1] = biological target: Progesterone receptor (Homo sapiens) (UniProt P06401); experiment: qHTS assay to identify small molecule agonists of the progesterone receptor (PR) signaling pathway (AID 1346784; calls by dose curve; also: nearly all actives have a fitted effect of over 30% in size)
Summary of the method: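 Agonist qHTS: compounds pinned onto 3,000 PR-UAS-bla HEK 293T cells per well in charcoal-stripped serum medium, 16hr at 37C, then beta-lactamase activity measured by LiveBLAzer FRET fluorescence after 2 hours at room temperature.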

[2] = biological target: Progesterone receptor (Homo sapiens) (UniProt P06401); experiment: qHTS assay to identify small molecule antagonists of the progesterone receptor (PR) signaling pathway (AID 1346795; active = well fitted inhibition curve with a large enough effect in the signal ratio in the repeat runs, not every such curve was filed as active; the % refers to the signal ratio; also: potency is read from the fitted curve at half-maximal effect)
Summary of the method: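 Antagonist mode with agonist R5020 at 1 nM final and 16 hr incubation at 37C. Reporter was beta-lactamase driven by UAS in HEK293T (PR-UAS-bla), 2% charcoal-stripped serum; signal from LiveBLAzer FRET substrate, 2 hr at room temperature.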

[3] = qHTS assay to identify small molecule antagonists of the progesterone receptor (PR) signaling pathway - cell viability counter screen (AID 1346798); also: series mostly up to about 92 µM; nearly all actives have a fitted effect of over 50% in size
Summary of the method: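 Cytotoxicity read as CellTiter-Glo luminescence (30 min, room temperature) in the same wells as the beta-lactamase readout. HEK293T PR-UAS-bla cells in charcoal-stripped 2% FBS received compound and R5020, then 16 h at 37C, 5% CO2.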

[4] = qHTS assay to identify small molecule agonists of the progesterone receptor (PR) signaling pathway - cell viability counter screen (AID 1346799; calls by dose curve; also: nearly all actives have a fitted effect of over 45% in size; also: potency is read from the fitted curve at half-maximal effect)
Summary of the method: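 Cytotoxicity measured by CellTiter-Glo luminescence (30 min, RT) in the same wells as the PR beta-lactamase agonist read. Those HEK293T cells had 16 h compound treatment at 37 C in 2% charcoal-stripped FBS medium.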

[5] = qHTS assay to identify small molecule antagonists of the TGF-beta/Smad signaling pathway - cell viability counter screen (AID 1346824); also: nearly all actives have a fitted effect of over 50% in size
Summary of the method: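 SBE-bla HEK 293T cells, incubated overnight, then compound plus 0.25 ng/mL TGF-beta1 (stock added) for 5 hr at 37 C. Viability was read in the same wells by CellTiter-Glo luminescence after 30 min at room temperature.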

[6] = qHTS assay to identify small molecule agonists of the TGF-beta/Smad signaling pathway (AID 1346859; active = well fitted activation curve with a large enough effect in the signal ratio in the repeat runs, not every such curve was filed as active; the % refers to the signal ratio; also: series mostly up to about 77 µM)
Summary of the method: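 Fluorescence (ex 405 nm; em 460 and 530 nm) was read 2 h after LiveBLAzer FRET substrate at RT. The preceding compound treatment of overnight-plated SBE-bla HEK293T cells lasted 5 h at 37 C.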

[7] = biological target: Thyrotropin-releasing hormone receptor (Homo sapiens) (UniProt P34981); experiment: qHTS assay to identify small molecule antagonists of the thyrotropin-releasing hormone receptor (TRHR) signaling pathway (AID 1346877; active = well fitted inhibition curve with a large enough effect in the repeat runs, not every such curve was filed as active; also: series mostly up to about 51 µM)
Summary of the method: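 Following an 18 h incubation at 37 °C and a 2 h calcium dye load, TRHR-HEK293 cells were exposed to compound (5 min, room temperature) and challenged with TRH, 1 nM final.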

[8] = Human pregnane X receptor (PXR) small molecule agonists, qHTS cell viability counter screen (AID 1346977); also: nearly all actives have a fitted effect of over 50% in size; also: potency is read from the fitted curve at half-maximal effect
Summary of the method: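 Same-well viability read: CellTiter-Fluor added after 23 hr compound exposure, fluorescence measured 1 hr later. Cells were PXR-Luc HepG2 seeded at 2,000/well in 5% charcoal-stripped FBS medium, rested 5 hr before dosing at 37 C.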

[9] = qHTS assay to identify small molecule agonists of the TGF-beta/Smad signaling pathway - cell viability counter screen (AID 1346829); also: top concentration of the series differs between compounds; nearly all actives have a fitted effect of over 45% in size
Summary of the method: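 HEK 293T SBE-bla line, 5 hr compound exposure at 37 C, multiplexed CellTiter-Glo viability read by luminescence.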

[10] = biological target: Thyrotropin-releasing hormone receptor (Homo sapiens) (UniProt P34981); experiment: qHTS assay to identify small molecule agonists of the thyrotropin-releasing hormone receptor (TRHR) signaling pathway (AID 1346891; calls by dose curve; also: series mostly up to about 58 µM)
Summary of the method: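 Agonist-mode intracellular calcium readout: kinetic fluorescence over 3 min at 1 s intervals after compound addition to TRHR-HEK293 cells (18 h seeded, 2 h dye-loaded at 37 C). Fifteen concentrations, triplicates.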
% is scaled to controls: 0 for no effect and ±100 for the full control effect.

Thyrotropin-releasing hormone receptor (Homo sapiens), sequence (P34981 whole entry, looked up): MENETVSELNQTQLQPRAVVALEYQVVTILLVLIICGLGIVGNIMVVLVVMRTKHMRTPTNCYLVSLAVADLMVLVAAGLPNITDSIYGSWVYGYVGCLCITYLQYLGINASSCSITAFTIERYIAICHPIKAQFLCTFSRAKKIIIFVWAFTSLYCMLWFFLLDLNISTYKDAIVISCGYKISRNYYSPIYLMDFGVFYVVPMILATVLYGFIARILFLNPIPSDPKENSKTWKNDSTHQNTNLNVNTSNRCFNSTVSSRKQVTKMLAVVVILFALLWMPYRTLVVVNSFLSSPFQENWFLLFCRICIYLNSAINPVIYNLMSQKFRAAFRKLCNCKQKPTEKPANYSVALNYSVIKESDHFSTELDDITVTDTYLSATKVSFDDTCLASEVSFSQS
Progesterone receptor (Homo sapiens), sequence (P06401 whole entry, looked up): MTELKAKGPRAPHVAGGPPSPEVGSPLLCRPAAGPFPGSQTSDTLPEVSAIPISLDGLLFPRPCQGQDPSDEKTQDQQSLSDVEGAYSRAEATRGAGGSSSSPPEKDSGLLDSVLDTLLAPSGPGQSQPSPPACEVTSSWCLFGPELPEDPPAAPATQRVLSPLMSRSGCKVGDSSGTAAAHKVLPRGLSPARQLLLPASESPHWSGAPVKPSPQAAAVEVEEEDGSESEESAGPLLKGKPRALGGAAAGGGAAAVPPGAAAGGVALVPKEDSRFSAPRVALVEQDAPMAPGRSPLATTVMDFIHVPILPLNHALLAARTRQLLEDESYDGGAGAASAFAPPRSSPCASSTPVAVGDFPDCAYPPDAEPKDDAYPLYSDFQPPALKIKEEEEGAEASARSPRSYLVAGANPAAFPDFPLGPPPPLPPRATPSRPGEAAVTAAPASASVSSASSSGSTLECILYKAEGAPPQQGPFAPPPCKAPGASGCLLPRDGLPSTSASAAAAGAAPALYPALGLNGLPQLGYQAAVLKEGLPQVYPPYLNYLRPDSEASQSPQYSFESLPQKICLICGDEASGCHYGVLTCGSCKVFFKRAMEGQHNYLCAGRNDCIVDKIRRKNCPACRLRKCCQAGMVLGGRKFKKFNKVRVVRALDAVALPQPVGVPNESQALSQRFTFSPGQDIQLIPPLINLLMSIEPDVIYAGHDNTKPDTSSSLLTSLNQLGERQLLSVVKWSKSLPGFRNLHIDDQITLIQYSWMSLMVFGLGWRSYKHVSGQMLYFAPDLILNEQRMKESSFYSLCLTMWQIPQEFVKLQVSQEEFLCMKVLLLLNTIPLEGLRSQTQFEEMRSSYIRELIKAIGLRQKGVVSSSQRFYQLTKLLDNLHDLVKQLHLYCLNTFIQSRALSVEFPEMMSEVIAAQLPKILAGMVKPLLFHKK

CO[C@@H]1[C@H](OC(=O)/C=C/C=C/C=C/C=C/C(=O)O)CC[C@]2(CO2)[C@H]1[C@@]1(C)O[C@@H]1CC=C(C)C
inactive: Potency [1] | Potency [2] | Potency [3] | Potency [4] | Potency [5] | Potency [6] | outcome [7] | Potency [8]

Cc1cccc(C)c1NC(=O)CN(CC(=O)O)CC(=O)O
inactive: Potency [1] | Potency [2] | Potency [3] | Potency [5] | outcome [9] | Potency [6] | outcome [7] | Potency [10] | Potency [8]

CC1(c2ccccc2)OC(C(=O)O)=CC1=O (stereo not given)
inactive: Potency [1] | Potency [2] | Potency [3] | Potency [4] | outcome [9] | Potency [6] | outcome [7] | Potency [10] | Potency [8]

CCc1c(C(=O)NN2CCCCC2)nn(-c2ccc(Cl)cc2Cl)c1-c1ccc(Br)cc1
inactive: Potency [1] | Potency [3] | Potency [5] | outcome [9] | Potency [10]
active: Potency [2] 3.44 µM

C=CC1CC2C=CC1C2 (stereo not given)
inactive: Potency [1] | Potency [2] | Potency [3] | Potency [4] | Potency [5] | outcome [7] | Potency [10] | Potency [8]

CCCCCCCCCCCc1ccccc1
inactive: Potency [1] | Potency [2] | Potency [4] | Potency [5] | outcome [9] | Potency [6] | outcome [7] | Potency [8]

O=S(=O)(Oc1ccc(Cl)cc1)c1ccccc1
inactive: Potency [1] | Potency [3] | Potency [4] | outcome [9] | Potency [6] | outcome [7] | Potency [8]
active: Potency [2] 24.3 µM

COc1ccnc(CS(=O)c2nc3ccc(OC(F)F)cc3[nH]2)c1OC (stereo not given)
inactive: Potency [1] | Potency [2] | Potency [3] | Potency [5] | outcome [9] | Potency [6] | Potency [8]

CCOC(=O)C(O)c1ccccc1 (stereo not given)
inactive: Potency [1] | Potency [2] | Potency [3] | Potency [4] | Potency [5] | Potency [6] | outcome [7] | Potency [10] | Potency [8]

Cc1cccc(Nc2ccccc2)c1
inactive: Potency [1] | Potency [2] | Potency [3] | Potency [5] | outcome [9] | Potency [6] | Potency [8]

C=C1C(=C/C=C2\CCC[C@]3(C)[C@@H]([C@H](C)/C=C/[C@@H](O)C4CC4)CC[C@@H]23)C[C@@H](O)C[C@@H]1O
inactive: Potency [1] | Potency [5] | outcome [9] | Potency [6]
active: Potency [2] 11.9 µM

CN(C)CCN(Cc1ccc(Cl)cc1)c1ccccn1
inactive: Potency [1] | Potency [2] | Potency [4] | Potency [5] | outcome [9] | Potency [6] | outcome [7] | Potency [10]

CN(Cc1ccc(C(C)(C)C)cc1)Cc1cccc2ccccc12
active: Potency [4] 10.6 µM
inactive: Potency [1] | Potency [2] | outcome [9] | Potency [10] | Potency [8]

O=C1CCC(=O)O1
inactive: Potency [1] | Potency [2] | Potency [3] | Potency [4] | Potency [5] | outcome [7] | Potency [8]

CCN(CC)CCOC(=O)C(c1ccccc1)C1CCCCC1 (stereo not given)
inactive: Potency [1] | Potency [2] | Potency [3] | Potency [5] | outcome [9] | Potency [6]

CC1=CC[C@H](C(C)C)C=C1
inactive: Potency [1] | Potency [2] | Potency [3] | Potency [4] | Potency [5] | Potency [6] | Potency [8]

CN1CCC(=C2c3ccccc3Sc3ccccc32)CC1
active: Potency [2] 23.7 µM | Potency [8] 23.7 µM
inactive: Potency [1] | Potency [4] | Potency [5] | outcome [9] | outcome [7] | Potency [10]

CCCCCCCCCCCCCCCCOS(=O)(=O)O
inactive: Potency [1] | Potency [2] | Potency [5] | outcome [9] | Potency [6] | Potency [8]
active: Potency [4] 18.8 µM

CCCCCCCC#N
inactive: Potency [1] | Potency [2] | Potency [3] | Potency [5] | outcome [9] | Potency [6] | outcome [7] | Potency [10]

CCN(CC)CCOC(=O)C(Cc1cccc2ccccc12)CC1CCCO1 (stereo not given)
inactive: Potency [1] | Potency [2] | Potency [3] | Potency [5] | outcome [9] | Potency [6] | outcome [7]

CCCCC(CC)CN1C(=O)C2C3C=CC(C3)C2C1=O (stereo not given)
active: Potency [2] 34.4 µM
inactive: Potency [1] | Potency [3] | Potency [4] | Potency [5] | outcome [7] | Potency [10] | Potency [8]

Cc1cc(C(=O)O)ccc1[N+](=O)[O-]
inactive: Potency [1] | Potency [3] | Potency [4] | Potency [5] | outcome [9] | Potency [6] | outcome [7] | Potency [10] | Potency [8]

O=[N+]([O-])c1ccc2[nH]ncc2c1
inactive: Potency [1] | Potency [3] | Potency [4] | Potency [5] | outcome [9] | Potency [6] | outcome [7] | Potency [10] | Potency [8]

CC(CC=O)c1ccccc1 (stereo not given)
inactive: Potency [1] | Potency [3] | Potency [4] | Potency [5] | outcome [9] | Potency [6] | outcome [7] | Potency [10] | Potency [8]

CCC(Cl)CCC(Cl)C(Cl)CC(Cl)C(Cl)C(Cl)CCl (stereo not given)
inactive: Potency [1] | Potency [3] | Potency [4] | Potency [5] | outcome [9] | Potency [6] | outcome [7] | Potency [10] | Potency [8]

Cc1[nH]c(C)c(Cl)c(=O)c1Cl
inactive: activation [1] 2.04% [at 19 µM] | activity change, negative = cytotoxicity [3] 10.6% [at 18.9 µM] | activity change, negative = cytotoxicity [4] 5.96% [at 19 µM] | viability change, negative = cytotoxic [5] 5.33% [at 15.8 µM] | activity change, negative = cytotoxicity [9] 5.04% [at 15.8 µM] | activation [6] 0.225% [at 15.8 µM] | activity, negative = inhibition [7] 2.83% [at 10.5 µM] | activity change, negative = cytotoxicity [8] 6.66% [at 19 µM]
